1 sequence from PMC7862700, “An all-to-all approach to the identification of sequence-specific readers for epigenetic DNA modifications on cytosine” can be followed below.

Holding throughout (assay): DAPPL (digital affinity profiling via proximity ligation, sequencing); 10 mM Tris-HCl pH 7.5, 50 mM NaCl, 1 mM DTT, 4% glycerol, room temperature, 30 min; GST-TFs on glutathione beads, 16-mer random dsDNA library, 0.1% formaldehyde crosslink after washing; high values mean tight binding
One test has as its target T1, FLI1 (Homo sapiens, UniProt Q01543 1-452).
T1 sequence: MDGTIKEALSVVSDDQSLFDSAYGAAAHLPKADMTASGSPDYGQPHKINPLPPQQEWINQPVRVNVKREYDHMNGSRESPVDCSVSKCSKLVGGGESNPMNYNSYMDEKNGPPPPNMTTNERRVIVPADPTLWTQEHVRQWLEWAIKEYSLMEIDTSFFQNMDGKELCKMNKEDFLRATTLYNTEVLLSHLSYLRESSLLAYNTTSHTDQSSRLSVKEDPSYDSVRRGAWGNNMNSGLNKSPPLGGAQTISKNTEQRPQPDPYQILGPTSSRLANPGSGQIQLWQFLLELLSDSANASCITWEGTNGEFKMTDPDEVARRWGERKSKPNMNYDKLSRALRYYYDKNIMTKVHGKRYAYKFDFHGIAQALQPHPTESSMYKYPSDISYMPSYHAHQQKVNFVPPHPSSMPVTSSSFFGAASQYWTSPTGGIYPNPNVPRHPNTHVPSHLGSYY
The settings on record: protein: recombinant; tags: N-terminal GST; dsDNA, one strand shown. Put shortly: (§1)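 Beads coated with glutathione captured GST-fused human transcription factors that had been expressed in yeast, and the factors were then given DNA barcodes and pooled with a tag-only sample. The pools were incubated with 200 nmole of a random double-stranded 16-mer DNA library in Tris/NaCl/DTT/glycerol buffer for 30 min at room temperature, washed, crosslinked with 0.1% formaldehyde and proximity-ligated with BsaI/T4 ligase at 37 °C for 1 h. PCR amplification and Illumina NextSeq500 sequencing came last. Binding signal is each hexamer's read frequency for a factor divided by its frequency for the tag-only sample.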

The target in the next test is T2, ELK1 (Homo sapiens, UniProt P19419 1-428).
T2 sequence: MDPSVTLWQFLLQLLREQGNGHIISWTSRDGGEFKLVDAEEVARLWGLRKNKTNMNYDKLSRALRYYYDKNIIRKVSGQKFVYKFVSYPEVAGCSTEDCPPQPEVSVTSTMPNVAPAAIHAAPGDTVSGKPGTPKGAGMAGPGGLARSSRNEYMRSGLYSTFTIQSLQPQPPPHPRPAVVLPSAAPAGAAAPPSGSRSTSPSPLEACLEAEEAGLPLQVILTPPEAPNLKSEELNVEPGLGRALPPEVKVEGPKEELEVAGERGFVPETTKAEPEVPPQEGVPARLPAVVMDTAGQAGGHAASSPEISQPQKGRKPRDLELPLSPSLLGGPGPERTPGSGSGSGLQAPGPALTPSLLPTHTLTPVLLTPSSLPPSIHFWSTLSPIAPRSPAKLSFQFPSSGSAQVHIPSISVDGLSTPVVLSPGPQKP
The settings on record: protein: recombinant; tags: N-terminal GST; dsDNA, one strand shown. Put shortly:
as §1

Another test has as its target T3, GABPA (Homo sapiens, UniProt Q06546 1-454).
T3 sequence: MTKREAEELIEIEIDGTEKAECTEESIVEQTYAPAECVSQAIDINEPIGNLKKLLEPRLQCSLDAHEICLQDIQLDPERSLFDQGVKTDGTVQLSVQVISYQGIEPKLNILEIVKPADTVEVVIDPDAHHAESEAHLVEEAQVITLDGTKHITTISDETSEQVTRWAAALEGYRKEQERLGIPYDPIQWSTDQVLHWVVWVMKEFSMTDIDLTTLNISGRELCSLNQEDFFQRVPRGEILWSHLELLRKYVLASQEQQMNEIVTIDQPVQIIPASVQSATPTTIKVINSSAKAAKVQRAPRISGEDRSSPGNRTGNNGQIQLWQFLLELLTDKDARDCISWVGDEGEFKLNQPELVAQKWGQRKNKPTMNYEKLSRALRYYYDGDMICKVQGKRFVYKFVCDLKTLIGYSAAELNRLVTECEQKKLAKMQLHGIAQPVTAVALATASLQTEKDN
The settings on record: protein: recombinant; tags: N-terminal GST; dsDNA, one strand shown. Put shortly:
as §1

Another test has as its target T4, ERG (Homo sapiens, UniProt P11308 1-479).
T4 sequence: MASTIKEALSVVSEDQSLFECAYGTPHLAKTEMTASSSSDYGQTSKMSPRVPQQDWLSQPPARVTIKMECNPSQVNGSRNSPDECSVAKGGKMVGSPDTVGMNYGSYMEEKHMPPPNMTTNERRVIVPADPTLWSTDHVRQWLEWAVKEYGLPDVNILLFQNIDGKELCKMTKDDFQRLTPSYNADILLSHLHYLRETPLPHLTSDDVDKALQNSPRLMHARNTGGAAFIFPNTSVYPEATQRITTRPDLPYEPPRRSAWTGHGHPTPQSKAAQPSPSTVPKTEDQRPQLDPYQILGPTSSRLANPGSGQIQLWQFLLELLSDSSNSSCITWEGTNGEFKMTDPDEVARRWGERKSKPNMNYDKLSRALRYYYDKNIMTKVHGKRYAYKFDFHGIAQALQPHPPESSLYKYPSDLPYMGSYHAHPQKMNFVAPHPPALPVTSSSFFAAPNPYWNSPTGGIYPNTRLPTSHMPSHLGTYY
The settings on record: protein: recombinant; tags: N-terminal GST; dsDNA, one strand shown. In short, it runs like this:
as §1

In a further test the target is ELF1 (Homo sapiens, UniProt P32519 1-619). To be noted: protein: recombinant; tags: N-terminal GST; dsDNA, one strand shown. In short, it runs like this:
as §1

Another test deals with T5, EHF (Homo sapiens, UniProt Q9NZC4 1-300).
T5 sequence: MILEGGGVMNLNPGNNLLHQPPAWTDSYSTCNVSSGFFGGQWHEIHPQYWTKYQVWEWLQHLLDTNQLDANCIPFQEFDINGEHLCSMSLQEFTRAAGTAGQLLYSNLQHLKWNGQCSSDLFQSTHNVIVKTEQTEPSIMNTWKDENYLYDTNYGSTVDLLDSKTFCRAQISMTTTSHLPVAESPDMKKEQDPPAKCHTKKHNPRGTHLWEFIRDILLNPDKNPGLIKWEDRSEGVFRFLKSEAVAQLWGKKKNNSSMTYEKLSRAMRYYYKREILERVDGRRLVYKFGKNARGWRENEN
The settings on record: protein: recombinant; tags: N-terminal GST; dsDNA, one strand shown. Put shortly: as §1

The target of another test is SPI1 (Homo sapiens, UniProt P17947 1-270). The settings on record: protein: recombinant; tags: N-terminal GST; dsDNA, one strand shown. Put shortly:
as §1

Another test addresses SPIB (Homo sapiens, UniProt Q01892 1-262). To be noted: protein: recombinant; tags: N-terminal GST; dsDNA, one strand shown. In short, it runs like this: as §1
The next test has as its target T6, ELK3 (Homo sapiens, UniProt P41970 1-407).
T6 sequence: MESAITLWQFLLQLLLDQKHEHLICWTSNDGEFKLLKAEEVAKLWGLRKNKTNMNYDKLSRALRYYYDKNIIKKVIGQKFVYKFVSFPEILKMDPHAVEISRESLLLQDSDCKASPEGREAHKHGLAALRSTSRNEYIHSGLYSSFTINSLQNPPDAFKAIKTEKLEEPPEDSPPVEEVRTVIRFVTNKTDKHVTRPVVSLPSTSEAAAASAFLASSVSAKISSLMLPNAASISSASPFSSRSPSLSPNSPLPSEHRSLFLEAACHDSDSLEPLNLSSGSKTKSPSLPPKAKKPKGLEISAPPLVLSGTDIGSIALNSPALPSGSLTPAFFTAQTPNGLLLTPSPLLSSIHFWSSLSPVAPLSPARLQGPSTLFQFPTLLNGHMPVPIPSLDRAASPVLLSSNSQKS
The settings on record: protein: recombinant; tags: N-terminal GST; dsDNA, one strand shown. Put shortly:
as §1

For the next test, the target named is T7, FEV (Homo sapiens, UniProt Q99581 1-238).
T7 sequence: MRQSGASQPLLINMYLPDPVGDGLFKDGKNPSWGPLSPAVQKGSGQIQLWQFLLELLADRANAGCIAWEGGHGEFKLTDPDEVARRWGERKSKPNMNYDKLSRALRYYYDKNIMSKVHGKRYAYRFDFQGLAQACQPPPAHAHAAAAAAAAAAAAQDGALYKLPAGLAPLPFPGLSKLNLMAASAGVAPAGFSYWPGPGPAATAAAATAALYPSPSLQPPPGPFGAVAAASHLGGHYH
The settings on record: protein: recombinant; tags: N-terminal GST; dsDNA, one strand shown. Put shortly:
as §1

In another test the target is ETV5 (Homo sapiens, UniProt P41161 1-510). The settings on record: protein: recombinant; tags: N-terminal GST; dsDNA, one strand shown. In short, it runs like this:
as §1

The target in the next test is HSF1 (Homo sapiens, UniProt Q00613 1-529). The settings on record: protein: recombinant; tags: N-terminal GST; chain copies: 3; dsDNA, one strand shown. In short, it runs like this: as §1
Sequence of HSF1 (Q00613 whole entry): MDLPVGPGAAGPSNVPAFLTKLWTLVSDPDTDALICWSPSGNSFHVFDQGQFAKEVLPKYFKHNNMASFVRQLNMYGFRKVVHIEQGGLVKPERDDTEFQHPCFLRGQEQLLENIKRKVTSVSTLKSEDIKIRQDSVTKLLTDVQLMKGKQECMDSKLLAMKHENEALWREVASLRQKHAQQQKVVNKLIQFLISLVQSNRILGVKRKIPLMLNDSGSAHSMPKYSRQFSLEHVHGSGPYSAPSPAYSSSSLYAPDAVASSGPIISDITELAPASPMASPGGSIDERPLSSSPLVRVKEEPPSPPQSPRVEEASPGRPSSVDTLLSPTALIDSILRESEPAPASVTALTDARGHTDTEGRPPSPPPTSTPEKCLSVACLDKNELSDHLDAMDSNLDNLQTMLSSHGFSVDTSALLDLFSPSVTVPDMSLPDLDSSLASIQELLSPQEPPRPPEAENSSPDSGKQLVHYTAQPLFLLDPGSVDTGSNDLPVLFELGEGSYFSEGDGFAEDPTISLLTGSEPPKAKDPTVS
For a further test, the target named is T8, SPIC (Homo sapiens, UniProt Q8N5J4 1-248).
T8 sequence: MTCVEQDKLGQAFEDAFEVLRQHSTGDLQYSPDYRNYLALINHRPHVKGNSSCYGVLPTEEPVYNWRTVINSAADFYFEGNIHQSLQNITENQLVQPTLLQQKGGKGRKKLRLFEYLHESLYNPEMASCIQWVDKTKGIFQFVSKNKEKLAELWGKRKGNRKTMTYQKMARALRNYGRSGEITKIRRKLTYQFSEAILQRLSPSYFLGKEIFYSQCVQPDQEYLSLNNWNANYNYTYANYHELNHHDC
To be noted: protein: recombinant; tags: N-terminal GST; dsDNA, one strand shown. In short, it runs like this:
as §1

The next test concerns the target ELF4 (Homo sapiens, UniProt Q99607 1-663). The settings on record: protein: recombinant; tags: N-terminal GST; dsDNA, one strand shown. Put shortly:
as §1

A further test addresses T9, ELK4 (Homo sapiens, UniProt P28324-2 1-405).
T9 sequence: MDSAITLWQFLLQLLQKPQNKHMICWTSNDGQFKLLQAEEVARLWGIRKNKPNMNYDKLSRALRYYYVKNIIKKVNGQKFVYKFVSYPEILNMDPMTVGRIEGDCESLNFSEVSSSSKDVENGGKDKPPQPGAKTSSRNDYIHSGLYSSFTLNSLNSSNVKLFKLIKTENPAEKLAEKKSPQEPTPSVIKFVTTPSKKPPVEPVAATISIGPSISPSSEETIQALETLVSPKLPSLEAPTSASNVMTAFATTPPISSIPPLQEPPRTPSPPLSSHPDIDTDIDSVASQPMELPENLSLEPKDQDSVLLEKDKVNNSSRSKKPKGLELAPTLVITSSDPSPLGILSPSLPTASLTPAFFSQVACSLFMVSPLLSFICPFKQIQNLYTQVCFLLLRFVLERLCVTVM
To be noted: protein: recombinant; tags: N-terminal GST; dsDNA, one strand shown. Put shortly:
as §1

The target of another test is T10, ETV2 (Homo sapiens, UniProt O00321 1-342).
T10 sequence: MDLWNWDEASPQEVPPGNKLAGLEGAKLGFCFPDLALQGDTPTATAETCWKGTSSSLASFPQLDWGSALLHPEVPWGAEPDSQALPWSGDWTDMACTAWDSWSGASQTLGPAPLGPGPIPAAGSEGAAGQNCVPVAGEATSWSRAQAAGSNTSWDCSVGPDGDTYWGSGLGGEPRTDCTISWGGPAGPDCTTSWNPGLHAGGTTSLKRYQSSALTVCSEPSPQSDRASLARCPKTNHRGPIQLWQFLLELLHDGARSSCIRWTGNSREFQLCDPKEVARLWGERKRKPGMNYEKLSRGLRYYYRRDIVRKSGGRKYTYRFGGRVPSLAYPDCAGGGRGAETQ
To be noted: protein: recombinant; tags: N-terminal GST; dsDNA, one strand shown. Put shortly:
as §1

The target of the next test is T11, ELF3 (Homo sapiens, UniProt P78545 1-371).
T11 sequence: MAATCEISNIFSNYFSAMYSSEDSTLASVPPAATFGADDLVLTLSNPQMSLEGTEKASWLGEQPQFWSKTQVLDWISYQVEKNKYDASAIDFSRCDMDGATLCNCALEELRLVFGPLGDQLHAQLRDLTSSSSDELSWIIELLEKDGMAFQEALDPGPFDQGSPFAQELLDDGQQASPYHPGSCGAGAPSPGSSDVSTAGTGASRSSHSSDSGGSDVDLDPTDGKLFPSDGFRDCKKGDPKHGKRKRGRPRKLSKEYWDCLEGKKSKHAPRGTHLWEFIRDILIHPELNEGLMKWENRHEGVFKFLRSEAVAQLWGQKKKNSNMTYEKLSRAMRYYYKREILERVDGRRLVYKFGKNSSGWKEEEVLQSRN
The settings on record: protein: recombinant; tags: N-terminal GST; dsDNA, one strand shown. Put shortly: as §1

The next test has as its target CRX (Homo sapiens, UniProt O43186 1-299). The settings on record: protein: recombinant; tags: N-terminal GST; dsDNA, one strand shown. In short, it runs like this:
as §1

The target of the next test is ETV1 (Homo sapiens, UniProt P50549 1-477). To be noted: protein: recombinant; tags: N-terminal GST; dsDNA, one strand shown. Put shortly: as §1
Sequence of ETV1 (P50549 whole entry): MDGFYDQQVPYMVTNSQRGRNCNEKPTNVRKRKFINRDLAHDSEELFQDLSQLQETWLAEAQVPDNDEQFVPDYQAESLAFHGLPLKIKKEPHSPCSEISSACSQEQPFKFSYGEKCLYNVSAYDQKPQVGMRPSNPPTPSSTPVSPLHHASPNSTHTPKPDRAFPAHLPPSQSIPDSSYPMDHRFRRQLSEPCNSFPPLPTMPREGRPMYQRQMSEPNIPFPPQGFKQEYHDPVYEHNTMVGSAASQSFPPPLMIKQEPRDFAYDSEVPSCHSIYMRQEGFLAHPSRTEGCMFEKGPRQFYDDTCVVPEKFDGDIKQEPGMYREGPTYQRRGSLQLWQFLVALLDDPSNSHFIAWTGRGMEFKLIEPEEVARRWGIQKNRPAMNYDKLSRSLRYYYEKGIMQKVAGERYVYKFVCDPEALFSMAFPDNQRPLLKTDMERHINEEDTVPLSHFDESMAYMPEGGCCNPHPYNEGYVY

Sequence of SPIB (Q01892 whole entry): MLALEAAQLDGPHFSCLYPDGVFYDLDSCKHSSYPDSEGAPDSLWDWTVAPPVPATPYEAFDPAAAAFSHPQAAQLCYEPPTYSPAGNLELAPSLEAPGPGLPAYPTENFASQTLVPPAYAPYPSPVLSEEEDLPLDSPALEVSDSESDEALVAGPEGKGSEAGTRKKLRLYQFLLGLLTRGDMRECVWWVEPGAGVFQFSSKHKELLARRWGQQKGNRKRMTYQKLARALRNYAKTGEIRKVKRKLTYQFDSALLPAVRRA
Sequence of CRX (O43186 whole entry): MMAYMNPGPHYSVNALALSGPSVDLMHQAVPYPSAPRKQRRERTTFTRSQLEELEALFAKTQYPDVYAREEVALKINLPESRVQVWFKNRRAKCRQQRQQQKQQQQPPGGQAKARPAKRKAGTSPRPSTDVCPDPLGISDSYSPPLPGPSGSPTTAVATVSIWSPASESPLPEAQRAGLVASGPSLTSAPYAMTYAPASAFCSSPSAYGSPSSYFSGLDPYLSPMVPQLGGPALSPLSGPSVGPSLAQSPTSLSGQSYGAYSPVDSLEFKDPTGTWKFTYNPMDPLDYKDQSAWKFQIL
Sequence of ELF1 (P32519 whole entry): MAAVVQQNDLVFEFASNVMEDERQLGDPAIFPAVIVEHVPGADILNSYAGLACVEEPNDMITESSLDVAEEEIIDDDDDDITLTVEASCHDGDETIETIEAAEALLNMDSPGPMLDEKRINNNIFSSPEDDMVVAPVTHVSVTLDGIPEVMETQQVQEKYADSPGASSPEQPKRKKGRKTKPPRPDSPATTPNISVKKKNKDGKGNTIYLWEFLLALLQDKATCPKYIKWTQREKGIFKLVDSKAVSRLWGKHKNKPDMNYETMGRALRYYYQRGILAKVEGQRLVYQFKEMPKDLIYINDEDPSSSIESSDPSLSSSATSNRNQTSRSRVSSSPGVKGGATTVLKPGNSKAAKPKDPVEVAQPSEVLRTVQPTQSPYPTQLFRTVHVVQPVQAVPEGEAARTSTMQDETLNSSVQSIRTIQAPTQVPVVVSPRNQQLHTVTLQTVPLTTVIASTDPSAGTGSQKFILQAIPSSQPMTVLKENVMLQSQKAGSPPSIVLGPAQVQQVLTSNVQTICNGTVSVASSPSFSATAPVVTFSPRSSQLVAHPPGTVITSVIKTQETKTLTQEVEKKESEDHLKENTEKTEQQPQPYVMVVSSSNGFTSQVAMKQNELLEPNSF
Sequence of ELF4 (Q99607 whole entry): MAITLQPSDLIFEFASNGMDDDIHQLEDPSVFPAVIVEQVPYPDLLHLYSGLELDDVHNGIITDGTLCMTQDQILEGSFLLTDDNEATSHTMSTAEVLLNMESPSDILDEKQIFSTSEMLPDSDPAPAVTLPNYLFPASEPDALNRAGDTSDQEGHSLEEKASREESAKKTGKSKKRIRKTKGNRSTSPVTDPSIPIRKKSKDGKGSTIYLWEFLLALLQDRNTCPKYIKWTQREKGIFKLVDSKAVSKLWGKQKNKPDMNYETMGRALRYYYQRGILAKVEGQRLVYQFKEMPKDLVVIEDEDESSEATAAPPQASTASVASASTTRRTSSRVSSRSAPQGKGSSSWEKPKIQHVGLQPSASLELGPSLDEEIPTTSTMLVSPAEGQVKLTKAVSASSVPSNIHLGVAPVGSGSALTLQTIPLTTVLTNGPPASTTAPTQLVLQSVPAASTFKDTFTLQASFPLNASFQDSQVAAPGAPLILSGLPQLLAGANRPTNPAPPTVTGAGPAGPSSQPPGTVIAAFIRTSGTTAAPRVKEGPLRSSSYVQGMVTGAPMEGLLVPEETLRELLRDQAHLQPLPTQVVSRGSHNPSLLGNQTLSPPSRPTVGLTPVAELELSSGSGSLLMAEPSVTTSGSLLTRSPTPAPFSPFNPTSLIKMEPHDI
Sequence of ETV5 (P41161 whole entry): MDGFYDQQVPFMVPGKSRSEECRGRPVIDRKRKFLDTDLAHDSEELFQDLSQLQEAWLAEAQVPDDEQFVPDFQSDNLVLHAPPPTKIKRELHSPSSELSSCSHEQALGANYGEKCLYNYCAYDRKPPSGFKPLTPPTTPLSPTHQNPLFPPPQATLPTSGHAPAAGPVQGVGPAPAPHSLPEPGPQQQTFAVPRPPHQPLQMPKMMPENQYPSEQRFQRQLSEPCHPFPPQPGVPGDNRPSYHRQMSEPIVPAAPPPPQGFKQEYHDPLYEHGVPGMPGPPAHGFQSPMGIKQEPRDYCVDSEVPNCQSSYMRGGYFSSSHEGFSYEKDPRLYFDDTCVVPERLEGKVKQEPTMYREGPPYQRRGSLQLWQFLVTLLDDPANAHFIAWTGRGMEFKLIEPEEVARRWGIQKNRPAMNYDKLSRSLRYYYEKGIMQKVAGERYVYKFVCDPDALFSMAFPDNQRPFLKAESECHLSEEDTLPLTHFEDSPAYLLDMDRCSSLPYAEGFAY

For TCCCTT, the binding signal was 1.63 fold enrichment (6-mer frequency, TF over GST control) in the test with FLI1; 1.56 fold enrichment (6-mer frequency, TF over GST control) with ELK1; 1.47 fold enrichment (6-mer frequency, TF over GST control) in the test with GABPA; 1.67 fold enrichment (6-mer frequency, TF over GST control) in the test with ERG; 1.62 fold enrichment (6-mer frequency, TF over GST control) with ELF1; 1.5 fold enrichment (6-mer frequency, TF over GST control) with EHF. The binding signal in the test with SPI1 is 1.69 fold enrichment (6-mer frequency, TF over GST control); with SPIB, 1.61 fold enrichment (6-mer frequency, TF over GST control); with ELK3, 1.37 fold enrichment (6-mer frequency, TF over GST control); with FEV, 1.51 fold enrichment (6-mer frequency, TF over GST control); with ETV5, 1.5 fold enrichment (6-mer frequency, TF over GST control); in the test with HSF1, 1.51 fold enrichment (6-mer frequency, TF over GST control). For the same sequence, the binding signal in the test with SPIC was 1.66 fold enrichment (6-mer frequency, TF over GST control); with ELF4, 1.68 fold enrichment (6-mer frequency, TF over GST control); in the test with ELK4 it was 1.41 fold enrichment (6-mer frequency, TF over GST control); with ETV2 it was 1.32 fold enrichment (6-mer frequency, TF over GST control); with ELF3 it was 1.5 fold enrichment (6-mer frequency, TF over GST control); with CRX it was 1.69 fold enrichment (6-mer frequency, TF over GST control). Moreover, in the test with ETV1, the binding signal was 1.49 fold enrichment (6-mer frequency, TF over GST control).
